Assay results as given in publication PMC6212790, “How bacterial xenogeneic silencer rok distinguishes foreign from self DNA in its resident genome”.
In all, about 33,000 sequences were measured (“e-score”: median about -0.038, highest 2% from about 0.33 on). The entries come from a sample that favours the highest values as a whole.

What follows are sequences tested against T1, GST-Rok-C97-191 (Bacillus subtilis subsp. subtilis str. …, UniProt O34857 97-191) (assay: protein binding microarray; Rok is a gene silencer of Bacillus subtilis; high values mean tight binding). Settings: protein: recombinant; tags: GST (pTH5325, pDEST15-Magic modified); dsDNA, one strand shown.
T1 sequence: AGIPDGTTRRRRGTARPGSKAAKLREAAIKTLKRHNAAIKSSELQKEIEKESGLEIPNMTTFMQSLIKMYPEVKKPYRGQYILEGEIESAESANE
How it was run: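 Every oligonucleotide joins a 25-mer constant primer to a 35-mer variable part drawn from a de Bruijn sequence of order 10, so each non-palindromic 8-mer appears at least 32 times and each palindromic 8-mer 16 times. The preference for every 8-mer is reported as a unitless, rank-based enrichment score (E-score). This score spans 0.5 for the most favored 8-mer to −0.5 for the most disfavored.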

| Sequence | binding signal [E-score] |
| --- | --- |
| ACTGACCA | -0.00734 |
| ACGGTTAT | 0.165 |
| TCCGAGCA | 0.113 |
| AAGTATAA | 0.187 |
| CAAAATCG | 0.0988 |
| CCAATTAC | 0.0758 |
| GATGAAGC | 0.0229 |
| AGGGACCC | -0.173 |
| CGAAAGAC | -0.0876 |
| GTTAGCGA | 0.0595 |
| AGAATGCA | 0.038 |
| ATAAAATA | 0.396 |
| ATGGCACC | -0.0965 |
| CGAATTAG | 0.279 |
| AATATTAA | 0.285 |
| ATAGTACC | 0.254 |
| ATCTAGGC | 0.0159 |
| CTCGCTCA | -0.0517 |
| CAAATATC | 0.231 |
| AATATTGA | 0.22 |
| GCTCGTAA | 0.0484 |
| ATTCAATG | -0.0215 |
| AAAAAACA | 0.19 |
| AACCTAGA | 0.13 |
| GACTACGA | 0.0584 |

| Sequence | binding signal [E-score] |
| --- | --- |
| CTAGTTAA | 0.327 |
| AAGATTGC | -0.0164 |
| CTGCTACC | -0.0872 |
| ACTACCAT | 0.353 |
| GAGTACAA | 0.136 |
| CGGAAAGA | -0.135 |
| TGTACTAA | 0.191 |
| AGGTAGTA | 0.328 |
| AACTACTC | 0.363 |
| AGTGGTAC | 0.202 |
| ATATTATA | 0.379 |
| AAGAGAGA | -0.188 |
| ACGTGAGC | -0.0668 |
| AGAAATAT | 0.346 |
| ACGTTGAT | 0.0039 |
| CTATAGTA | 0.371 |
| CATAGCTA | 0.304 |
| AACCGGTA | 0.182 |
| ACATTTAC | 0.315 |
| GGGTAGAC | -0.0486 |
| CCGAAAAC | 0.168 |
| AGTACTAC | 0.35 |
| TGTAAACA | 0.079 |
| AGATAGAG | 0.128 |
| AGATGTAA | 0.191 |

| Sequence | binding signal [E-score] |
| --- | --- |
| CGATCTAC | 0.335 |
| GTTAGTTA | 0.325 |
| GCTACTAA | 0.229 |
| CTAGACCA | -0.196 |
| GCACTATA | 0.0612 |
| AAACATAT | 0.276 |
| ACGCGCAT | -0.158 |
| CACTAGCA | -0.154 |
| ACCAACAT | 0.157 |
| ATCTATTA | 0.353 |
| GACTACTA | 0.373 |
| AACAGAGG | -0.0648 |
| CGAGCAAG | -0.0658 |
| AGCGCCCC | -0.198 |
| ACTGGCAT | 0.00831 |
| CTTCCTCA | -0.0806 |
| GGTAGATA | 0.432 |
| AATAGGGT | 0.0409 |
| CTATACCA | 0.201 |
| TGAATTAA | 0.0945 |
| AACTACGG | 0.19 |
| AGCGGTAG | 0.33 |
| GTACTACA | 0.296 |
| AACAAATA | 0.24 |
| AGCTCTTA | 0.106 |

| Sequence | binding signal [E-score] |
| --- | --- |
| AGACTACT | 0.198 |
| ATAGCTAT | 0.402 |
| ACAAATAC | 0.266 |
| GTATATAC | 0.43 |
| CCGTACTC | 0.0243 |
| ACCTAACT | 0.128 |
| GCTCACTA | 0.0154 |
| CGAAGTCC | -0.0993 |
| AAAGTAGA | 0.298 |
| AATCTATA | 0.4 |
| AATAAAAT | 0.33 |
| CAGGGATC | -0.151 |
| ACGTACGG | 0.0152 |
| GCTTACAC | -0.028 |
| AGATAGAT | 0.349 |
| AAATATTG | 0.286 |
| GGCGGCGA | -0.142 |
| CGTAGCCC | -0.128 |
| AGTACAAA | 0.342 |
| ATACTATA | 0.365 |
| AGTAATAG | 0.355 |
| TATATTGA | 0.288 |
| GGTATCTA | 0.23 |
| AGGAACCA | 0.128 |
| ATTAAAAT | 0.218 |

| Sequence | binding signal [E-score] |
| --- | --- |
| AGCATTTG | -0.0352 |
| AATTGGTC | -0.0353 |
| ATGCTCCG | -0.113 |
| ATAGTTTA | 0.354 |
| CTTTTGTA | 0.241 |
| ATTTTCTG | -0.0553 |
| CTGCGTAC | -0.112 |
| CTTTTATC | 0.0697 |
| AGGTTCAC | -0.111 |
| ACAAATAT | 0.337 |
| GGTAGCGA | 0.0646 |
| AGTAATTG | 0.31 |
| GATTCTAC | 0.406 |
| TAGTACTA | 0.402 |
| GCAACATA | 0.217 |
| GCGGTTCC | -0.143 |
| GATAACGA | 0.0698 |
| CGCAACCG | 0.0123 |
| AACTAGGT | 0.318 |
| ATATAGAG | 0.165 |
| CATCTAAA | 0.111 |
| ACGCTCAC | -0.0887 |
| CTACTTTC | 0.275 |
| GCTCGGTA | 0.0228 |
| CCAGTAGA | 0.176 |

| Sequence | binding signal [E-score] |
| --- | --- |
| ATAGGTAC | 0.257 |
| CTTTGCTC | -0.124 |
| TATTCCCA | 0.217 |
| AAATACAT | 0.359 |
| TCGGTCAA | 0.044 |
| CAGTTTCA | -0.125 |
| CTCCTTGA | -0.109 |
| AGTCAGTA | 0.149 |
| AACTAGTG | 0.376 |
| CGATTATA | 0.261 |
| CAACTACA | 0.234 |
| GGGACAAA | -0.132 |
| ACATAGTA | 0.298 |
| ACATCATG | -0.155 |
| CTATCTTA | 0.227 |
| ATTTTCCA | 0.105 |
| ATTATATC | 0.384 |
| CAAAGTAC | -0.0306 |
| GTAACTAC | 0.417 |
| AGAGTAGC | 0.0737 |
| ATAGTAAC | 0.28 |
| ATTTATGG | 0.174 |
| CCTGACCA | -0.111 |
| AAGGGCAG | -0.195 |
| CTCTATGC | -0.0298 |

| Sequence | binding signal [E-score] |
| --- | --- |
| ATATACAC | 0.289 |
| ATATATCA | 0.396 |
| CTATATAC | 0.376 |
| ACGTGGCG | -0.166 |
| CTACCTTA | 0.264 |
| CAATGGGC | -0.197 |
| AGTCAAGG | -0.145 |
| GGTAAAGA | 0.177 |
| TACTGAGA | 0.0745 |
| GACTATCA | -0.147 |
| GCTATACA | 0.176 |
| TACTATAA | 0.408 |
| CATAGACA | -0.0183 |
| GACACTGC | -0.137 |
| GGTAGGAA | 0.247 |
| CACTACTC | -0.0277 |
| GGAGAAAC | -0.116 |
| GGTAGTGA | 0.144 |
| ATAAATAC | 0.287 |
| ACGTTCGG | 0.0487 |
| AAGGTTGG | -0.0102 |
| ATCTACAG | 0.309 |
